Each sequence was assayed against T1, ETS1 (UniProt P14921) (assay: ETS1 binding intensity (PBM fluorescence) in presence of RUNX1, normalised to ETS1-only experiment (arbitrary fluorescence units); higher = stronger binding). Conditions: ETS1 concentration 1 nM; RUNX1 concentration 25 nM.
T1 sequence: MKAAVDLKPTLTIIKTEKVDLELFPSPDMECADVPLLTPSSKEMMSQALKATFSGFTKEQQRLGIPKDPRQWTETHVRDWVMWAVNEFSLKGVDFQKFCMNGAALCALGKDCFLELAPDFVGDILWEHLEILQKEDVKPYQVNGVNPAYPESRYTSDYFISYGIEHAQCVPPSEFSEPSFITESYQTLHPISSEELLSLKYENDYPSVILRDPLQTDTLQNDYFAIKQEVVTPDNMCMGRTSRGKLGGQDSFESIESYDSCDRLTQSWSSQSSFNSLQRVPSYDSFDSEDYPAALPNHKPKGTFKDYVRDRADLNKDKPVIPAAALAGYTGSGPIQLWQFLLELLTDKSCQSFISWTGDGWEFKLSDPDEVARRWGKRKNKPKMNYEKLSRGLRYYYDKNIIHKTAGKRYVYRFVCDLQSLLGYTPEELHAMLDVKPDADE
GCCGCCTCTTCCTGTGTTGCAAACCACAGGTCCACC was tested, and the ETS1 binding intensity was 2340. AGGACCGGAAGTGCCCGAGGGCGGCCGCAGAACGGT was tested, and the ETS1 binding intensity was 16700. Work on GGGCCCACATCCGGCGCGCGCAACCGCAGCCTACTG yielded an ETS1 binding intensity of 6540. For CAAACAGGTTCCGGCCGGACTACAGCGCCCACAATG, the ETS1 binding intensity was 460. Sequence ACCACGAGCCCAGGATGCGGTTTATGCGCTGTCGGG has an ETS1 binding intensity of 2890. ATACTGAGTCATTTCCTGTGGTGTTATTGTGTTGTA was tested, and the ETS1 binding intensity was 2500. For ACCCGGATGTCGTTGGGCAGGAACTGCGGTGAGGGC, the ETS1 binding intensity was 7980. Work on GGCCCAGGAAAGAGGCAGGGGTGCGGTTTCCCTCCG yielded an ETS1 binding intensity of 761. GCGGAGCGAGCGGCCGGATGCGGTCACCATAGAGAC gave an ETS1 binding intensity of 25200. Sequence CCAAGTGTAAAACGGAAGCTCAACCACGAATCTTAC has an ETS1 binding intensity of 2960. CCGCTTCCGGGACGCGAATCGCTCTGCGGCTGCGTC showed an ETS1 binding intensity of 722. In the case of GGTTTAACGTTTCCGGTTTGTGGCTAGTTTCTTGTC, the ETS1 binding intensity is reported as 12500. TATTCAGGCTTCCGGGTGATGTTTGTGGCCACCCGG gave an ETS1 binding intensity of 5020. In the case of CTTCACTATGCATCCTGTACTGCAACCACACCAAAC, the ETS1 binding intensity is reported as 793. CCGGGACCGGAAGAGGGAGCCGTGGTTGCTGGAACT showed an ETS1 binding intensity of 4030. With AGTTTCTTCTTTCCGGTGGGTTTGTGGTCTTGCTGA the ETS1 binding intensity was 2990. GCCCAGGAAGTGGGTACAAAATGAGCCACAAGACCT gave an ETS1 binding intensity of 839. Sequence CTGAGCCGGGACCGGAAGCCGCACCGCCCCCCGCGC has an ETS1 binding intensity of 21700. Sequence TGATGCACTTCCTGAGGGCCCGCATGTGGTAAACAC has an ETS1 binding intensity of 880. For GTCGTCCCGGAAACCGGGATGCGGTTATCAGAGCGA, the ETS1 binding intensity was 7110. GCCTGCAGCTTCTTCCTGTGGCTTCTGCATCTCAGG gave an ETS1 binding intensity of 3930. CACTTCCTGCCCTCTTCCACTTTCAAAACCACATCA was tested, and the ETS1 binding intensity was 1850. In the case of CACCTGGCCCGGACGGCTGCGGTCTGGAGGGCTGTC, the ETS1 binding intensity is reported as 792. For CCTGCCTGACCGGAAGTGCCCGCAACCCCACCGACC, the ETS1 binding intensity was 32600. TTAACCAGACATTTCCTGTGGTCTAAGGTGACCCCA showed an ETS1 binding intensity of 1090. In the case of CTCACAACTCGCGTCCGGCGGAGACCACAATTCCCG, the ETS1 binding intensity is reported as 530. Work on AATGCCGGATATTGGTTCTGGTAAGCCACAAAAAAG yielded an ETS1 binding intensity of 4090. GGCTCGGTGCTGCTTCCTGTGTGGTCAGGATCACAG was tested, and the ETS1 binding intensity was 4270. In the case of GACAAAGAGGAAGTCCCCAAAAACCACAATAACAGT, the ETS1 binding intensity is reported as 4080. GACCAATGTAAACAAGGATGTGGGTTCTCCGGGCAC was tested, and the ETS1 binding intensity was 2030. Work on GGGTGCAGACGGGAAGTTGCGGCTGCCAGCGAAGCT yielded an ETS1 binding intensity of 2530. In the case of AGAACCACTTCCTCTCAGTAAACCACAGAGACTGTA, the ETS1 binding intensity is reported as 1310. CCCTGGGGCCCCACTTCCTTGCCCACAAGAAAGGAC was tested, and the ETS1 binding intensity was 446. In the case of GGCTGGGGCGGTATCCTGTGGTCTTACTCTGGTGAC, the ETS1 binding intensity is reported as 437. Work on CCGGGTAGGATCCGGTTGCCTTTCTGCGGTGGAGGA yielded an ETS1 binding intensity of 798. CGGGACACAGGAAGCCGTTGTGGGGCCCCGGGGCCA showed an ETS1 binding intensity of 1970. CCACCCTCCGTCCGGCCGCGACCGCGAGGAGGAAGA gave an ETS1 binding intensity of 1060. For AAACCAGAGAGGAAGTGGCACCACATGGCCAGACTG, the ETS1 binding intensity was 2150. ACGGGGAAGAACGGAAGTGGTTTCCATGATGGTCTG was tested, and the ETS1 binding intensity was 9080. In the case of GAATGACAGAAGCGGAAACCACATGAAAAAGGTGTT, the ETS1 binding intensity is reported as 4230.

Each sequence was assayed against RUNX1 (UniProt Q01196) (assay: RUNX1 binding intensity (PBM fluorescence) in presence of ETS1, normalised to RUNX1-only experiment (arbitrary fluorescence units); higher = stronger binding). Conditions: RUNX1 concentration 2 nM; ETS1 concentration 25 nM.
Sequence of RUNX1 (Q01196 whole entry): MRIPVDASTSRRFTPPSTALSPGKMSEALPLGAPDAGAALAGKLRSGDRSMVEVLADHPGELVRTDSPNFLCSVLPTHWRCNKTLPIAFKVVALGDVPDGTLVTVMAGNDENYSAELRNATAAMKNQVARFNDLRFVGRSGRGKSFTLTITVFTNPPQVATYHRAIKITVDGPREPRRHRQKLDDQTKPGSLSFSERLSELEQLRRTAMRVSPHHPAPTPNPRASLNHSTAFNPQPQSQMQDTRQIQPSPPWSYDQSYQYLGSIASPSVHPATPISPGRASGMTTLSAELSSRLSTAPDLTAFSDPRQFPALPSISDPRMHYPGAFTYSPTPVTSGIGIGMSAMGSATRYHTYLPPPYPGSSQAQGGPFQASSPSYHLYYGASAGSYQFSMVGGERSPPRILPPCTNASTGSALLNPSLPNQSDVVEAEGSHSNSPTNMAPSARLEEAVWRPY
Method: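 Cooperative gcPBM on 36-bp genomic probes with neighbouring ETS1 and RUNX1 sites. Recombinant human RUNX1 (2 nM) was incubated alone or with ETS1 (25 nM) and detected with anti-RUNX1 antibody plus Alexa488 secondary. Values are medians over 4 replicate spots; the RUNX1+ETS1 data were normalised to the RUNX1-only data. The probes sit in constant array flanks that are not printed.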
GCCGCCTCTTCCTGTGTTGCAAACCACAGGTCCACC was tested, and the RUNX1 binding intensity was 4540. Sequence AGGACCGGAAGTGCCCGAGGGCGGCCGCAGAACGGT has an RUNX1 binding intensity of 1320. Sequence GGGCCCACATCCGGCGCGCGCAACCGCAGCCTACTG has an RUNX1 binding intensity of 13100. CAAACAGGTTCCGGCCGGACTACAGCGCCCACAATG gave an RUNX1 binding intensity of 1080. Work on ACCACGAGCCCAGGATGCGGTTTATGCGCTGTCGGG yielded an RUNX1 binding intensity of 4230. Work on ATACTGAGTCATTTCCTGTGGTGTTATTGTGTTGTA yielded an RUNX1 binding intensity of 1570. ACCCGGATGTCGTTGGGCAGGAACTGCGGTGAGGGC showed an RUNX1 binding intensity of 1490. GGCCCAGGAAAGAGGCAGGGGTGCGGTTTCCCTCCG was tested, and the RUNX1 binding intensity was 1480. Work on GCGGAGCGAGCGGCCGGATGCGGTCACCATAGAGAC yielded an RUNX1 binding intensity of 8090. With CCAAGTGTAAAACGGAAGCTCAACCACGAATCTTAC the RUNX1 binding intensity was 1100. In the case of CCGCTTCCGGGACGCGAATCGCTCTGCGGCTGCGTC, the RUNX1 binding intensity is reported as 2080. For GGTTTAACGTTTCCGGTTTGTGGCTAGTTTCTTGTC, the RUNX1 binding intensity was 3520. Sequence TATTCAGGCTTCCGGGTGATGTTTGTGGCCACCCGG has an RUNX1 binding intensity of 1510. In the case of CTTCACTATGCATCCTGTACTGCAACCACACCAAAC, the RUNX1 binding intensity is reported as 1910. In the case of CCGGGACCGGAAGAGGGAGCCGTGGTTGCTGGAACT, the RUNX1 binding intensity is reported as 1960. AGTTTCTTCTTTCCGGTGGGTTTGTGGTCTTGCTGA gave an RUNX1 binding intensity of 2770. In the case of GCCCAGGAAGTGGGTACAAAATGAGCCACAAGACCT, the RUNX1 binding intensity is reported as 1610. CTGAGCCGGGACCGGAAGCCGCACCGCCCCCCGCGC was tested, and the RUNX1 binding intensity was 1770. TGATGCACTTCCTGAGGGCCCGCATGTGGTAAACAC was tested, and the RUNX1 binding intensity was 1480. GTCGTCCCGGAAACCGGGATGCGGTTATCAGAGCGA showed an RUNX1 binding intensity of 3180. In the case of GCCTGCAGCTTCTTCCTGTGGCTTCTGCATCTCAGG, the RUNX1 binding intensity is reported as 1320. CACTTCCTGCCCTCTTCCACTTTCAAAACCACATCA gave an RUNX1 binding intensity of 9880. CACCTGGCCCGGACGGCTGCGGTCTGGAGGGCTGTC was tested, and the RUNX1 binding intensity was 2050. Sequence CCTGCCTGACCGGAAGTGCCCGCAACCCCACCGACC has an RUNX1 binding intensity of 2870. Work on TTAACCAGACATTTCCTGTGGTCTAAGGTGACCCCA yielded an RUNX1 binding intensity of 2710. Work on CTCACAACTCGCGTCCGGCGGAGACCACAATTCCCG yielded an RUNX1 binding intensity of 1230. Work on AATGCCGGATATTGGTTCTGGTAAGCCACAAAAAAG yielded an RUNX1 binding intensity of 1390. GGCTCGGTGCTGCTTCCTGTGTGGTCAGGATCACAG showed an RUNX1 binding intensity of 1790. In the case of GACAAAGAGGAAGTCCCCAAAAACCACAATAACAGT, the RUNX1 binding intensity is reported as 3900. With GACCAATGTAAACAAGGATGTGGGTTCTCCGGGCAC the RUNX1 binding intensity was 928. GGGTGCAGACGGGAAGTTGCGGCTGCCAGCGAAGCT gave an RUNX1 binding intensity of 1270. In the case of AGAACCACTTCCTCTCAGTAAACCACAGAGACTGTA, the RUNX1 binding intensity is reported as 5880. Sequence CCCTGGGGCCCCACTTCCTTGCCCACAAGAAAGGAC has an RUNX1 binding intensity of 1360. GGCTGGGGCGGTATCCTGTGGTCTTACTCTGGTGAC gave an RUNX1 binding intensity of 2620. For CCGGGTAGGATCCGGTTGCCTTTCTGCGGTGGAGGA, the RUNX1 binding intensity was 1480. CGGGACACAGGAAGCCGTTGTGGGGCCCCGGGGCCA showed an RUNX1 binding intensity of 982. CCACCCTCCGTCCGGCCGCGACCGCGAGGAGGAAGA gave an RUNX1 binding intensity of 1130. In the case of AAACCAGAGAGGAAGTGGCACCACATGGCCAGACTG, the RUNX1 binding intensity is reported as 1140. For ACGGGGAAGAACGGAAGTGGTTTCCATGATGGTCTG, the RUNX1 binding intensity was 4470. GAATGACAGAAGCGGAAACCACATGAAAAAGGTGTT gave an RUNX1 binding intensity of 1360.

— the supplement of paper PMC10681739
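Throughout, for RUNX1 binding intensity (PBM fluorescence) in presence of ETS1, normalised to RUNX1-only experiment: Full-length recombinant human ETS1 or RUNX1 bound to double-stranded 36-bp genomic probes on microarrays, detected by protein-specific primary antibody and Alexa488 secondary, spot fluorescence as median of four replicate spots.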
